Compound activity from PubChem.
An excerpt weighted towards active compounds, which were near 2.6% of everything screened.
S2 tox: viability counter-screen for ATXN expression inhibitors. S2 cells (HEK-293 line with an ATXN2-luciferase reporter) viability, CellTiter-Fluor protease fluorescence, 24 h. Potency, µM (doses to about 56.7 µM), usual class: cytotoxic. 400,000 tested, 0.49% active; also: nearly all actives have a fitted effect of over 40% in size
HepG2 viability: HepG2 cytotoxicity, counter-screen for TGF-b inhibitors; HepG2 CAGA-GFP viability, ATP luminescence, 18 h; Potency, µM (titrated, usually from 46.1 µM), usual class: cytotoxic; 410,000 tested, 0.76% active; AID 588856
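HepG2 CAGA-GFP cells (1000/well, DMEM with 1% FBS) received compound, then TGF-beta at 500 pg/mL final, and were incubated 18 hours at 37 degrees C. Viability was read by CellTiter-Glo luminescence. Media-only wells were set as complete cell-killing and DMSO as no toxicity.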
TGFb inhibitor: inhibitors of TGF-b signaling; 410,000 tested, 1.2% active; HepG2 CAGA-GFP TGF-b/SMAD3 reporter, GFP fluorescence, 18 h; TGF-beta stimulated, 500 pg/mL final; AID 588855; Potency, µM (titrated, usually from 46.1 µM), most hits filed as inhibitors; also: nearly all actives have a fitted effect of over 65% in size
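GFP signal (ex488/em500-530) from TGF-beta-stimulated HEPG2 CAGA-GFP cells, 500 pg/mL final, 18 h at 37 degrees C in DMEM plus 1% FBS, normalized to unstimulated and DMSO-stimulated controls.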
uPA generation: inhibitors of cell surface uPA generation. cell surface uPA generation assay, qHTS. Potency, µM (highest dose often 38.3 µM), actives largely listed as inhibitors. 330,000 tested, 0.31% active. AID 540303; active = well fitted inhibition curve with a large enough effect; inconclusive = small, poorly fitted or top-dose-only effect; inactive = no such curve, though single readings can be large or run the other way; tested in mouse RAW 264.7 cells; also: nearly all actives have a fitted effect of over 55% in size
Giardia killer: Giardia lamblia killing; Giardia lamblia trophozoite viability; activity change, % at 7.66 µM, hits read low; 340,000 tested, 0.15% active; in the data active = activity change below about -80%; inconclusive = between about -30% and that limit;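 also: parasites exposed to compound for two days anaerobically before the ATP read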
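Trophozoites 100 cells/well + cpd; 48 hrs, 37 deg C, anaerobic. ATPLite 1-Step added, 15-30 min RT, luminescence read (ATP-based viability).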
ATXN2 expr inh: inhibitors of ATXN2 expression | HEK-293 ATXN2-luciferase reporter, luminescence, 24 h | Potency, µM (doses to about 57 µM), most hits filed as inhibitors | 360,000 tested, 0.72% active | AID 1745845; also: nearly all actives have a fitted effect of over 55% in size
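ATXN2-luciferase reporter cells (luciferase flanked by upstream and downstream ATXN2 gene portions) were treated 24 h at 37 °C with compounds at up to 57 uM. SteadyGlo luminescence gave expression; GF-AFC fluorescence gave viability.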
Numbers stand for hits; n = inactive; u = inconclusive; x = no result given; ! = a repeat was not active. Unless noted, calls follow the shape of the dose curve; as a rule, active = well fitted curve in the direction sought with a large enough effect; inconclusive = small, poorly fitted or top-dose-only effect, or another doubt; inactive = no such curve, though single readings can be large; an effect the other way counts as inactive or inconclusive.

SMILES | S2 tox | HepG2 viability | TGFb inhibitor | uPA generation | Giardia killer | ATXN2 expr inh
Cc1cc(S(=O)(=O)Nc2ccc3oc4c(c3c2)CCCC4)ccc1Cl | u | n | 16µM | x | x | u
O=C(CN1C(=O)COc2ccc(S(=O)(=O)NC3CCCC3)cc21)Nc1ccc(F)c(Cl)c1 | u | n | 13µM | x | x | n
Cc1cccc2c1NC(=O)/C2=C\C(=O)c1cccs1 | n | n | 10µM | n | n | u
O=C(NC(c1ccc(-c2ccccc2)cc1)c1cnccn1)C1CCN(CCOc2ccc(F)cc2)CC1 (stereo not drawn) | u | 18µM | 13µM | x | x | u
Cc1ccc2cc(/C=C/C(=O)c3ccco3)c(Cl)nc2c1 | n | n | u | n | n | n
O=C(C[C@H]1C(=O)N(CCc2ccccc2)C[C@@H]1Cc1ccccc1)Nc1ccccc1 | u | n | 11.2µM | n | n | n
CC1=NN(C(=O)c2csc(C)c2)C(O)(C(F)(F)F)C1 (stereo not drawn) | n | n | n | n | n | n
CC/C(=C\c1ccc(C(=O)OC)cc1)c1cc(OC)cc2oc3ccccc3c12 | x | n | n | x | x | x
O=C(NCC1(N2CCOCC2)CCCCCC1)c1cnn(-c2nccc(-c3ccco3)n2)c1C1CC1 | n | x | x | x | x | x
CCN(CC)CCCN=C1N[C@@H](c2cccc(C(F)(F)F)c2)C(C(=O)OC)=C(C)N1CC | 22.4µM | n | u | u | n | u
Cc1ccc(NC(=S)N(CCN(C)C)C(C)c2ccco2)c(C)c1 (stereo not drawn) | n | n | n | n | n | x
CC1CCc2nc(NC(=O)CCSc3ccccc3)sc2C1 (stereo not drawn) | n | n | n | n | n | n
CC(C)C1N=C(c2ccc3c(c2)OCO3)CC(c2ccccc2O)N1 (stereo not drawn) | 28µM | n | u | 10µM | n | u
Cc1cc(NCc2ccccn2)n2ncc(-c3ccccc3)c2n1 | n | n | u | n | n | n
Cc1ccc2c(/C=C/c3c[nH]c4ccccc34)ccnc2c1C | x | n | u | x | x | x
O=Cc1ccc(OCc2cccc(C(F)(F)F)c2)cc1O | n | n | u | n | n | n
CSc1nnc(CCNC(=O)c2ccc(-c3cccc(F)c3)cc2)n1-c1ccc(F)cc1 | n | x | x | x | x | x
Cc1ccc(S(=O)(=O)N2CCCOC2CNC(=O)C(=O)NCCN2CCOCC2)cc1 (stereo not drawn) | n | n | n | n | n | n
Cc1cccc2nc(-c3ccccn3)c(Nc3ccccc3)n12 | u | n | u | x | x | u
CN(C)CCNC(=O)c1ccc(COc2ccc(Cl)cc2Cl)cc1 | u | 11µM | u | x | n | u
CC1C(c2ccccc2)N(C)C(c2ccccc2)CC1(O)c1ccccc1 (stereo not drawn) | u | 22.4µM | u | x | n | u
CC(C)(C)n1ncc2c(=O)n(Cc3ccccc3C(F)(F)F)cnc21 | x | n | n | x | x | x
CN(C)c1c(Cl)cc(/C=C2\C=Cc3ccccc32)cc1Cl | x | n | n | x | x | x
CCN1CCN(c2ccc(NC(=O)c3ccccc3F)cc2Cl)CC1 | n | n | n | n | n | n
CN1N/C(=C\c2ccccc2)N=C2C(=O)N(C)C(=O)N=C21 | x | 1.12µM | n | x | -104.6 | x
SMILES | S2 tox | HepG2 viability | TGFb inhibitor | uPA generation | Giardia killer | ATXN2 expr inh
Cc1ccc(S(=O)(=O)Nc2ccc(-c3nc4ccc(C)cc4s3)cc2)cc1 | n | 10µM | u | n | n | n
Cc1ccc(CNc2ccc3c(c2)OCO3)cc1 | n | 13µM | n | x | n | n
COc1ccc(-c2cn3nc4c(nc3n2)CCCC4)cc1 | x | n | n | n | n | 15.8µM
CCCCCCCCCCCCCCCC[n+]1ccc(/C=C/c2c(C)[nH]c3ccccc23)cc1 | x | n | u | x | x | x
Cc1ccc([N+](=O)[O-])cc1S(=O)(=O)Nc1cccc(S(=O)(=O)Nc2ccccc2C(=O)O)c1 | n | n | n | n | n | n
COc1ccccc1CN(Cc1nc2ccccc2c(=O)[nH]1)C(=O)Nc1cccc(C)c1 | n | 8.91µM | u | n | n | n
CCc1cccc(CC)c1NC(=S)Nc1cccc(Cl)c1Cl | n | 17.8µM | u | n | n | n
CCN(CC)CCN(C(=O)c1cc2c(ccc3ccccc32)oc1=O)c1nc2cc3c(cc2s1)OCCO3 | n | n | 12.6µM | n | n | n
CCOC(=O)c1[nH]c(C)c(CCC(=O)Nc2cccc(SC)c2)c1C | n | n | u | x | x | n
CCn1c(SCC(=O)NCc2ccco2)nnc1-c1ccc(N(C)C)cc1 | x | n | n | x | x | x
CN(C)c1ccc(/C=C/c2ccc3ccccc3n2)cc1 | x | 5.62µM! | n | 2µM | u | x
O=C(CN1C(=O)C2(CCCC2)NC[C@H]1c1cc(F)cc(F)c1)Nc1ccc2c(c1)C[C@@]1(C2)C(=O)Nc2ncccc21 | x | x | x | x | x | n
COc1cc(/C=N/O)cc(Br)c1OC | n | n | n | n | n | n
COc1ccc(C2CC(c3ccc4ccccc4c3)=NN2C(=O)CNC2CCCCC2)cc1 (stereo not drawn) | x | 12.6µM | u | u | u | x
Cc1ccc(-n2nnc(-c3cccnc3)n2)cc1 | n | n | n | u | n | n
NC(=O)C(OC(=O)CNC(=O)C1CCCCC1)c1ccccc1 (stereo not drawn) | x | n | n | x | n | x
CCOc1ccc(OCc2cccc(C(=O)O)c2)cc1 | n | n | n | x | u | 0.28µM
CN(Cc1ccccc1)C(=O)c1ccc(CSc2nc3cccnc3n2Cc2ccccc2F)cc1 | x | 13µM | u | x | x | u
O=C(Nc1cc(C(F)(F)F)cc(C(F)(F)F)c1)c1cc(Cl)ccc1O | x | x | x | x | x | 0.86µM
Cc1cccc(C(=O)N2CCOc3ccc(CN(C)Cc4cc(C5CC5)n[nH]4)cc3C2)n1 | n | x | x | x | x | x
CCCCN(C(C)=O)c1ccc2c(c1)C1CC2CCN1C(=O)OCc1ccccc1 (stereo not drawn) | u | n | 13µM | u | n | u
Cn1cc(-c2cnn3c(N)c(Br)c([C@H]4CCCNC4)nc23)cn1 | x | x | x | x | x | 0.39µM
O=C(NCc1cccnc1)/C(=C/c1ccc(-c2cccc(Cl)c2)o1)S(=O)(=O)c1ccccc1 | n | n | u | n | n | u
NC(=S)NN=Cc1nccc2c(C(F)(F)C(F)(F)C(F)(F)F)cccc12 | x | n | 1.41µM | x | x | x
Cc1ccccc1NC(=O)CSc1nc(-c2ccccc2C)nc2cc(=O)[nH]n12 | u | n | 3.55µM | x | x | u
